Among the data in PubChem BioAssay AID588405 (Sanford-Burnham Center for Chemical Genomics, 2011) are inhibition values, retold here.

Structures are written as SMILES. Out of some 360,000 compounds screened, about 6,200 (1.7%) were called active. This excerpt belongs to a sample that is enriched for actives. Unmarked numbers belong to inactive results.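 Rule for the calls: active = inhibition of at least 50% at 20 µM; inactive = the rest.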

The nature of this experiment: Peg3 promoter-driven luciferase inhibitors, primary screen, cell-based, HeLa, luciferase luminescence (AID 588405). The conditions noted are these: HeLa PEG-Prom luciferase reporter, overnight, at 20 µM, active compounds read high.
Regarding `COc1ccc(C2=NN(C(=O)c3ccccc3C(=O)O)C(c3ccccc3O)C2)cc1` (stereo not drawn), the inhibition is -268%. As for `O=C(CC[C@H]1O[C@@H](n2ccc(=O)[nH]c2=O)[C@H](O)[C@@H]1O)N[C@H](Cc1ccccc1)C(=O)NCc1ccco1`, the inhibition was 8.94%. Consider `OC(c1ccccc1)c1nc(/C=C/c2ccc(C(F)(F)F)cc2)cs1` (stereo not drawn), for which the inhibition was 3.42%. Take `CN(C)CCN1CCN(c2cc(-c3cccc(Cl)c3)nc3ccnn23)CC1`: the inhibition is 7.56%. The figure for `O=C(COc1ccc2ccccc2c1)N1CCN(C(=O)c2cccs2)CC1` is 3.04%. The figure for `O=C(NCC1CCCO1)c1cc2c([nH]c3ccccc32)c(-c2ccc(F)cc2)n1` (stereo not drawn) is 61.3% (active). Take `Cc1ccc(-c2nnc(-n3nnc4ccccc43)c3ccccc23)cc1`: the inhibition is 6.18%. Under `O=c1[nH]c2ccc(S(=O)(=O)N3CCCC3)cc2[nH]1` stands 3.24%; under `Nc1nc(CSc2nnnn2-c2ccccc2)nc(Nc2ccccc2)n1`, 6.46%. As to `O=C(CNC(c1ccccc1)c1ccccc1)Nc1ccc(F)cc1`, the inhibition was 6.17%.

On to `CCCCNC(=O)c1nc(C2CCN(S(=O)(=O)c3ccc(F)c(F)c3)CC2)oc1-c1cccc(C(F)(F)F)c1`, for which the inhibition is 13.3%. `C=C1C(=O)[C@]23C[C@H]1CCC2[C@@]1(C)C(C[C@@H]3O)[C@](C)(C(=O)O)CC[C@@H]1O` (stereo partly drawn): the inhibition is 3.91%.

Turning to `CCCCN1CC(N2CCN(Cc3cccc(C)c3)CC2)CS1(=O)=O` (stereo not drawn), the inhibition was -1.8%. The figure for `Cc1onc(NC(=O)c2ccc([N+](=O)[O-])o2)c1Br` is 14.7%; for `CC(C)CNC(=O)C1(C)CCCN1C(=O)CSc1ccccc1` (stereo not drawn) it is -0.74%. For the compound `Cc1cc(Br)ccc1NC(=O)c1cnc(N2CCN(c3ccccn3)CC2)c2ccccc12`, the inhibition is 64.2% (active). `COc1ccc(-c2oc3ncn(Cc4ccco4)c(=N)c3c2-c2ccc(OC)cc2)cc1`: the inhibition is 9.27%.

With `CC(C)C[C@H]1CNC(=S)N1C[C@H]1CCCN1C[C@H](Cc1ccc(O)cc1)N1C[C@H](Cc2ccc(O)cc2)N(CC2CCCCC2)C1=S`, the inhibition was 99.5% (active). The figure for `COc1ccc(NC(=O)C2(C)Cc3c(-c4cccc(NC(C)=O)c4)ccnc3O2)cc1` (stereo not drawn) is -10.2%; for `Cc1ccc(S(=O)(=O)NCC(=O)NNC(=O)c2ccc(Br)cc2)cc1C` it is 4.68%; for `Cc1ccc(C)c(S(=O)(=O)N2CCN(c3ncnc4sccc34)CC2)c1` it is 58.5% (active). On to `COc1ccc(C(CCN(Cc2ccc(OC)c(OC)c2)C(=O)CCl)c2ccccc2)cc1` (stereo not drawn), for which the inhibition was 105% (active).

Take `Cc1csc(NC(=O)CSc2nc(=O)n(CCCN(C)C)c3c2CCC3)n1`: the inhibition is 4.74%. As for `COCOc1cccc(CN2CCC(C)(Oc3ccc(SC)cc3)C2)c1` (stereo not drawn), the inhibition is -1.46%. As to `O=C(COC(=O)CNC(=O)c1ccco1)Nc1ccc(F)cc1`, the inhibition is 8.45%.

`COc1ccc(CN(C)C(=O)c2cc(-c3ccc(C)cc3C)nc3ccccc23)c(OC)c1OC`: the inhibition is 75.3% (active). Under `CC(C)c1ccccc1OCC(O)CN(CC(O)COc1cccc2ccccc12)C(C)C` (stereo not drawn) stands 110% (active). Regarding `O=S1(=O)CCN(C2CCCCCCCCCCC2)CC1`, the inhibition is 0.61%. As to `Fc1cccc(Cc2c(-c3cccc(Cl)c3)nc3ccc(Br)cn23)c1`, the inhibition was -153%. Under `CN(Cc1ccc(F)cc1)C(=O)CN1C(=O)c2ccccc2S1(=O)=O` stands 1.25%; under `Clc1cccc(-c2nc(NCC3CCCO3)c3ccccc3n2)c1` (stereo not drawn), 17.2%. Take `COCCCN(C(=O)CSCc1ccc(C)cc1)c1c(N)n(Cc2ccccc2)c(=O)[nH]c1=O`: the inhibition is -0.45%. Regarding `O=S1(=O)CC(N2CCN(c3ccccn3)CC2)CN1Cc1ccc(F)cc1` (stereo not drawn), the inhibition was 10.9%.

Take `Cc1c(Cl)c([N+](=O)[O-])nn1Cc1ccc(C(=O)N/N=C\c2cc(Cl)ccc2O)o1`: the inhibition was 61.5% (active). The figure for `COC(=O)c1cc(NC(=O)Cc2ccccc2[N+](=O)[O-])ccc1Cl` is -2.09%. For the compound `O=C(c1cc(C2CCCCN2S(=O)(=O)c2ccccc2)on1)N1CCOCC1` (stereo not drawn), the inhibition is 1.6%. Under `CC(C)c1cc(C(=O)NC2CCCCCC2)c2ccccc2n1` stands -6.57%; under `C[C@H](NC(=O)CC[C@H]1O[C@@H](n2ccc(=O)[nH]c2=O)[C@H](O)[C@@H]1O)c1cccc2ccccc12`, 6.63%; under `O=C(NC1CC1)C1=C[C@H](c2c[nH]c3ccccc23)C[C@H](OCc2ccc(CO)cc2)O1`, -8.53%. Consider `CCCCNC(=O)C(C)N(CCN(C)C)C(=O)CCCCCN1C(=O)NC(c2ccc(Cl)cc2)C(C(=O)OCc2ccccc2)=C1C` (stereo not drawn), for which the inhibition was 91.8% (active).

Consider `COc1ccc(OC)c(NC(=O)C2(C)CCN2C(=O)Cc2ccccc2)c1` (stereo not drawn), for which the inhibition was 0.38%. The figure for `Cc1cccc(C(=O)OC(C)CN2CCN(C)CC2)c1` (stereo not drawn) is -101%.

Turning to `CSc1ncnc2c1ncn2CC(=O)C1CCC2C3CCC4=CC(=O)CCC4(C)C3CCC12C` (stereo not drawn), the inhibition was 105% (active). Under `COc1ccc(-c2cc3c(c4c2ccn4C)C2CCC3C2)cn1` (stereo not drawn) stands -6.53%; under `COc1cccc(NC(=O)C2(C)CCN2C(=O)CCC2CCCC2)c1` (stereo not drawn), 9.97%. The figure for `CNC(=O)c1cccc2nc3ccccc3nc12` is 6.22%. Under `CC1(C(=O)NS(=O)(=O)C2CC2)CCCN(C(=O)CSc2ccccc2)C1` (stereo not drawn) stands 8.07%; under `CCN(CC)CCCNC(=O)Cn1cnc2sc(C)c(S(=O)(=O)N3CCN(c4ncccn4)CC3)c2c1=O`, -7.38%; under `Cc1cccc(CN2CCN(C3CN(Cc4ccccc4)S(=O)(=O)C3)CC2)c1` (stereo not drawn), 24.2%.

On to `COc1ccc(OC)c(NC(=O)c2sc3nc(C)cc(C)c3c2N)c1`, for which the inhibition was -12.4%. On to `Cc1cc2c(cc1C)N1C(=O)c3cc4ccccc4cc3NC(=O)C1C(=O)N2` (stereo not drawn), for which the inhibition is 9.54%. The figure for `CN(CC(=O)Nc1ccc(Cl)c(C(F)(F)F)c1)C(=O)CCC(=O)c1ccccc1` is 12.6%. On to `CN(C)CCNC(=O)c1ccc(Cl)c2cc3ccccc3nc12`, for which the inhibition is 102% (active). Take `CC(=O)c1cccc(-c2cnc3c(NC=O)cc(-c4ccccc4Oc4ccccc4)cn23)c1`: the inhibition was 0.73%. The figure for `NC(N)=N/N=C/c1ccc(OCc2ccc(Cl)cc2Cl)cc1` is 99.3% (active); for `Cc1ccc2c(Cl)c(C(=O)Nc3nn[nH]n3)sc2c1` it is -5.87%; for `O=C(Nc1cccc2ccccc12)c1[nH]c(-c2ccccc2)c2c1C(=O)N(C1CC1)C2=O` it is 52.8% (active).

Regarding `CC(C)c1cccc(C(C)C)c1Nc1cn[nH]c1`, the inhibition is 9.45%.

For `COc1cccc(CN(C)C(=O)CC[C@H]2O[C@@H](n3cnc4c(NC(=O)c5ccccc5)ncnc43)[C@H](O)[C@@H]2O)c1`, the inhibition was 4.1%.

With `CCn1c(SCC(=O)Nc2ccc(C)cc2)nc2nc3c(cc2c1=O)CCCC3`, the inhibition is 10.5%. The figure for `COC(=O)C1=C(C)N(C(C)c2ccccc2)C(=O)/C1=C\c1ccco1` (stereo not drawn) is 12.2%.

`O=C(O)C#Cc1cccc2ccccc12`: the inhibition was 12.5%. Under `CC(=O)Nc1ccc(S(=O)(=O)N(C)c2nc3ccccc3nc2Cl)cc1` stands 2.27%.
